UBC13 inh: human UBC13 polyubiquitination inhibition; P61088; UBC13 polyubiquitin chain formation, TR-FRET; inhibition, % at 20 µM; hit rate 0.47% among 330,000; AID 485273; in the data active means inhibition above about 45%, passing the limit was not always enough
Target sequence (P61088 whole entry, looked up): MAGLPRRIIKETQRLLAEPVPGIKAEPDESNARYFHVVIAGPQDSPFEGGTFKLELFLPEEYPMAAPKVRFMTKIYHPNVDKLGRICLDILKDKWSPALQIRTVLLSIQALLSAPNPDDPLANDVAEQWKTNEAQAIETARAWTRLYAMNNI
GRIN3A LBD mod: NR3A (human) ligand-binding domain modulation; hit rate 2.5% among 340,000; NR3A LBD differential scanning fluorimetry, Tm shift; 0% = protein alone, 100% = glycine-bound protein; Tm shift relative to glycine control, % at 25 µM; AID 1259313;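 active means melting temperature shift of at least 10% of the positive control shift, at one fixed dose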
Yeast superoxide: yeast age-related superoxide inhibition as caloric restriction mimetic; S. cerevisiae aged cells, superoxide DHE fluorescence; active compounds read low; hit rate 0.18% among 330,000; AID 2690; superoxide response (% of plate mean), % at 10 µM;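 active means superoxide response under a set limit, about three screen SD below normal, cut at about 65% in these data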;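 further: yeast aged for seven days with compound at 30 °C before DHE staining; 100% = average MFI of all compound-treated wells on the plate with controls excluded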
dFosB act-1: enhances mouse delta FosB homodimer DNA binding. P13346. purified delta FosB, TAMRA-CDK5 oligo fluorescence polarization; percent of positive-control signal above neutral wells. activation, % at 25 µM. hit rate 0.99% among 340,000. AID 493131;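 active means mean activation above about 17%, with every replicate also reaching it, limit read from the data, passing the limit was not always enough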
Target sequence (P13346 whole entry, looked up): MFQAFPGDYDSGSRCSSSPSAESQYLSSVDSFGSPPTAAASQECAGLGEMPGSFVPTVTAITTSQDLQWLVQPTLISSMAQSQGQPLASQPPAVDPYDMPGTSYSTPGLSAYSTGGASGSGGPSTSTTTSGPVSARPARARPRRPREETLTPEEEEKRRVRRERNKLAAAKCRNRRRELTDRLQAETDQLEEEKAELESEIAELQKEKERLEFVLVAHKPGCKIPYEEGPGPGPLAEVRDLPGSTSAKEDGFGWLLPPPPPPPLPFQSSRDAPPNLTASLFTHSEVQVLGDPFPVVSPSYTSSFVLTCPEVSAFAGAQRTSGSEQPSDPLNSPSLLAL
NALP1 inh: NALP1 inhibition; S. cerevisiae NALP1/ASC/caspase-1 growth, X-gal OD620, 72 h; inhibition, % at 10 µM; hit rate 0.61% among 280,000; in the data active means inhibition mostly above about 24%, no sharp cut-off; inactive means mostly below about 32%
dFosB act-2: activators of mouse delta FosB homodimer DNA binding | 2,400 tested, under 10 active | shares compounds with dFosB act-1 | activation, % at 24.9 µM | AID 588690 | purified delta FosB, TAMRA-CDK5 oligo fluorescence polarization; normalised: neutral wells 0, positive control 100;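 active means highest replicate activation at or above 34% and every replicate reaching that threshold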;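 further: higher polarization means more probe DNA bound by delta FosB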
Numbers without * were called inactive; i = inactive; ? = inconclusive; . = not tested or not shown. A selection: hits, their analogues and other compounds. The true share with any hit is near 4.3%.

SMILES	UBC13 inh	GRIN3A LBD mod	Yeast superoxide	dFosB act-1	NALP1 inh	dFosB act-2
CNc1c(NS(=O)(=O)c2ccc(OC)cc2)c(=O)oc2ccccc12	1.6	-2.4	86.0	30.9*	3.0	-5.3
CC(C)(C)c1ccc(C(=O)C2CCCN(C(=O)CN3CCCC3=O)C2)cc1 (configuration not stated)	6.0	0.3	111.0	-4.5	-5.3	.
NC(=O)c1ccc(NC(=O)CNC(=O)c2sc3ccccc3c2Cl)cc1	18.2	-6.0	85.9	37.7*	.	1.9
COc1ccccc1N(CC1CO1)S(=O)(=O)c1ccc(C)cc1 (configuration not stated)	5.0	-2.2	103.1	-8.2	16.5	.
CCOC(=O)C1CCN(C(=O)CCC(=O)NNc2nc3ccccc3c3nc(C)nn23)CC1	4.0	0.3	89.3	-8.3	1.3	.
O=C(NCCc1ccccc1)C(=O)NCC1CCCN1S(=O)(=O)c1cccs1 (configuration not stated)	-1.7	0.5	106.7	-4.1	.	.
COc1cc(NC(=O)c2nn(C)c3c2CS(=O)(=O)c2ccccc2-3)cc(OC)c1	1.9	-5.7	96.3	22.7*	12.0	-0.2
Cc1ccc(Cl)c(N/C=C/C(=O)c2ccccc2)c1	0.8	0.3	94.6	7.2	0.7	.
Cc1c(C(=O)Nc2ccc(S(=O)(=O)N(C)C3CCN(C)CC3)cc2)oc2c(Cl)cccc12	25.9	-0.4	120.0	-44.0	.	.
CC(=O)Nc1ccc(S(=O)(=O)N2CCC(c3nc4ccccc4[nH]3)CC2)cc1	9.9	-1.9	114.8	3.2	26.2	.
Cc1ccc(-c2csc(NCCn3c(C)nc4cc(C(F)(F)F)ccc43)n2)cc1	13.9	3.0	86.4	-2.2	.	.
CN(C)c1nc(N)nc(CSc2nc3cc(Cl)ccc3o2)n1	-6.0	-12.0	95.0	28.5*	.	5.9
CCOc1ccc2nc(NC(=O)CC3Oc4ccccc4NC3=O)sc2c1 (configuration not stated)	-0.9	4.3	123.0	28.7*	-6.8	2.7
Cc1ccc(C)c(NC(=O)CSc2nc(N)c(NC(=O)c3cccs3)c(=O)[nH]2)c1	.	-1.1	.	32.6*	14.8	1.2
O=C(Cc1ccc(Cl)cc1)NC1CCCN(Cc2ccccc2F)C1 (configuration not stated)	10.3	-1.1	96.1	-1.9	5.0	.
OCCCCCN=c1cc(-c2ccccc2)oc2ccc(Cl)cc12	-1.3	0.9	105.0	21.5*	16.7	3.9
COc1ccc(-c2cc(C(=O)Nc3cc(C)nn3-c3ccccc3)no2)cc1	10.5	-0.6	92.3	22.6*	-7.2	-2.7
Cc1ccc(OCCC(=O)OCC(=O)Nc2ccc3c(c2)OCO3)cc1	-0.8	-1.7	98.1	-6.9	.	.
COc1ccc(-n2nc(C(=O)NCC(=O)NC(C)C)c3ccccc3c2=O)cc1Cl	-2.5	-1.7	86.3	-16.7	-0.5	.
CN(C(=O)COC(=O)/C=C/c1ccc2c(c1)OCO2)c1c(N)n(Cc2ccccc2)c(=O)[nH]c1=O	-6.5	-3.2	106.6	53.0*	.	0.8
COc1ccc2nc(C)cc(SCC(=O)Nc3c(C)cccc3C)c2c1	.	0.9	93.0	73.3*	13.8	-4.4
O=C(Cc1ccc(-n2c(=O)c3sccc3n(CC(=O)Nc3ccccc3F)c2=O)cc1)NCc1ccco1	-4.9	-1.8	94.8	52.4*	6.5	4.6
CN(C)C=Nc1ncc2c3ccccc3n(Cc3ccccc3)c2c1C#N	10.6	-1.5	101.6	2.3	13.7	.
N#Cc1ccc(-c2ccc(F)cc2)nc1SCC(=O)Nc1sc2c(c1C#N)CCC2	-0.8	2.5	102.5	37.4*	-8.5	1.2
CCn1c2ccccc2c2cc(NC(=O)CNCc3ccccc3OC)ccc21	22.4	-6.7	105.2	-9.2	12.9	.
SMILES	UBC13 inh	GRIN3A LBD mod	Yeast superoxide	dFosB act-1	NALP1 inh	dFosB act-2
CC(=O)N1CCN(C(=O)c2cc3ccccc3o2)CC1	-4.5	-0.4	83.8	0.4	18.1	.
FC(F)(F)c1cccc(-c2nc(-c3ccncc3)no2)c1	.	-2.2	100.9	6.4	4.0	.
Cc1ccc(S(=O)(=O)N2CCN(c3nc(CN4CCCC4)nc4sc(C)c(C)c34)CC2)cc1	18.2	-1.7	98.3	10.1	.	.
Cc1cc(C)cc(NC(=O)CCc2nc3ccccc3[nH]2)c1	2.0	0.8	99.9	28.2*	-2.5	-1.2
CN1/C(=C\C(=O)COC(=O)CNC(=O)c2ccc3ccccc3c2)C(C)(C)c2ccccc21	-7.1	-15.1	113.1	33.7*	28.5	1.3
Cc1ccc(S(=O)(=O)N(Cc2ccccc2F)C(=O)N2CCN(C)CC2)cc1	-0.3	1.6	105.2	4.6	.	.
O=C(Nc1ccc(Cl)cc1Cl)NC1CCN(S(=O)(=O)c2ccc(F)cc2)CC1	-9.9	21.4*	104.7	55.0*	.	0.6
O=C(CO/N=C/c1c(Cl)cccc1Cl)NNC(=O)c1cccc(Cl)c1	-0.4	1.2	91.9	43.1*	.	-0.4
C=CCNC(=O)/C(=C/c1cn(-c2ccccc2)nc1-c1cccc([N+](=O)[O-])c1)NC(=O)c1ccccc1	9.9	-12.2	110.5	19.4*	8.3	4.8
N#Cc1ccc(-c2cccnc2)nc1SCc1ccc(Cl)cc1Cl	9.6	-1.4	155.5	107.6*	4.7	2.8
COc1cccc(C2CC(c3c(-c4ccccc4)c4cc(Cl)ccc4[nH]c3=O)=NN2S(C)(=O)=O)c1OC (configuration not stated)	-4.1	-2.5	117.7	?	-12.5	.
Cc1ccccc1C(=O)Nc1cccc(NC(=S)NC(=O)c2cccs2)c1	-10.2	-2.9	104.9	50.2*	14.7	0.0
CCSc1ccc(C(=O)Nc2ccc(Br)cn2)cc1[N+](=O)[O-]	-7.7	-2.1	100.3	18.8*	0.7	-6.8
S=C(Nc1ccc(Cl)cc1)c1nc2ccccc2[nH]1	-13.8	-6.0	105.5	29.1*	16.5	1.3
O=S(=O)(c1cnc[nH]1)N1CCc2ccccc21	-7.1	1.0	89.1	20.5*	6.1	1.8
Cn1cc(/C=C(\C#N)C(=O)Nc2cccc([N+](=O)[O-])c2)c2ccccc21	-12.8	-3.9	102.1	45.1*	2.1	3.6
CC(C)Nc1nc(Cl)nc(NCCOc2ccccc2)n1	2.0	-3.3	106.0	-11.8	34.2	.
Cc1ccc(C)c(Cn2c(=O)n(-c3ccc(CC(=O)NCc4ccco4)cc3)c(=O)c3sccc32)c1	-19.0	0.2	100.5	30.4*	24.3	-0.5
COc1ccc(C2N(C(=O)C(F)(F)F)C(C)CN2S(=O)(=O)c2ccc(C)cc2)cc1 (configuration not stated)	0.1	1.1	97.8	-6.0	11.8	.
COc1ccc(-c2cc(C(F)(F)F)nc(S(=O)(=O)CCCC(=O)Nc3cccnc3Cl)n2)cc1OC	.	1.2	.	-45.2	0.4	.
CCCC(=O)Nc1nnc(S(=O)(=O)N(CC(C)C)c2ccccc2)s1	-3.9	-0.5	108.5	3.8	27.8	.
Cc1cccc(NS(=O)(=O)c2ccc3c(c2)Cc2cc(S(=O)(=O)Nc4cccc(C)c4C)ccc2-3)c1C	.	13.1*	93.0	24.3*	8.4	1.0
O=C(N/N=C/c1cccnc1)c1cccc(NC(=O)c2cccc(Br)c2)c1	3.9	-13.2	85.0	45.1*	31.0	-0.8
